Screens as filed in PubChem BioAssay.
Compounds with a hit are over-represented: about 27% of the library has one in this group of screens.
Cav32 inh: inhibitors of human Cav3.2 T-type calcium channel; AID 449739; O95180; B-score at 10 µM; Cav3.2-expressing cells, Fluo-4 calcium fluorescence FDSS; active compounds read low; 100,000 compounds, 4% hits;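 active = single-dose well whose peak fluorescence ratio is a statistical outlier from its plate by either plate-standardised score or position-corrected B-score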
CYP2C9 inhib: inhibitors of human CYP2C9. P11712. CYP2C9 Supersomes, luciferin-H conversion, luminescence. inhibition, % at 5 µM. 96,000 compounds, 20% hits. AID 777;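 active = blocking of liver enzyme CYP2C9 beyond about 50% at 5 µM, limit read from the data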
CYP2C19 act: cytochrome P450 2C19 (human) activation; activation factor at 5 µM; P33261; recombinant CYP2C19, luciferin-H EGE luminescence; active compounds read high; 0 = fully inhibited enzyme, 1 = untreated enzyme; 96,000 tested, under 10 active; AID 1025;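 active = activation factor of at least 2 at 5 µM in the primary screen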;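 note: 0 = wells with 2.5 mM tranylcypromine and 1 = vehicle-only wells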
CYP2C19 inhib: inhibitors of human CYP2C19; P33261; CYP2C19 Supersomes, luciferin-H EGE luminescence, 30 min; inhibition, % at 5 µM; 96,000 compounds, 21% hits;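 active = CYP2C19 inhibition above a set limit at 5 µM in the primary screen, cut at about 50% in these data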;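 note: plate controls were negative control wells for no effect and 2.5 mM tranylcypromine positive control for full effect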
CYP2C9 activ: increases human cytochrome P450 2C9 activity; P11712; recombinant CYP2C9, luciferin-H conversion, luminescence; active compounds read high; factor 1 = untreated enzyme, 0 = blocked; activation factor at 5 µM; 96,000 compounds, 1.4% hits; AID 1024;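 active = activation factor of 2 or more for CYP2C9 at a 5 µM dose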;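 note: 0 = sulfaphenazole-blocked wells and 1 = vehicle-only wells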
* hit, by the source's call.

What do the screens show for `Cc1ccc(S(=O)(=O)N2CCN(C(=O)CN3CCCCC3)C2C(C)C)cc1` (configuration not stated)?
Cav32 inh: 1.3; CYP2C9 inhib: -29; CYP2C19 act: 0.6; CYP2C19 inhib: 36; CYP2C9 activ: 1.3

What do the screens show for `N#CC1=C(N)Oc2cc3c(cc2C1c1ccc(Cl)cc1)OCO3` (configuration not stated)?
Cav32 inh: -0.49; CYP2C9 inhib: 18; CYP2C19 act: 0.8; CYP2C19 inhib: 22; CYP2C9 activ: 0.8

Results for COc1ccc(S(=O)(=O)N2CCC(C(=O)N3CCc4ccccc4C3)CC2)cc1 ?
Cav32 inh: -1.1; CYP2C9 inhib: -177; CYP2C19 act: 0.5; CYP2C19 inhib: 47; CYP2C9 activ: 2.8*

What do the screens show for `C/C=C\C=C\C(=O)Nc1cccc(C2=NOC3(C2)C[C@@H](C(N)=O)N(C(=O)C(c2ccccc2)c2ccccc2)C3)c1` (some centres not stated)?
Cav32 inh: -0.011

How did CC(=O)c1ccc(NC(=O)C2CCCN2S(=O)(=O)c2cccc3cccnc23)cc1 (configuration not stated) do in these assays?
Cav32 inh: -2.7; CYP2C9 inhib: 14; CYP2C19 act: 0.6; CYP2C19 inhib: 41; CYP2C9 activ: 0.9

How did CN(C)C(=O)CSc1nc2ccccc2c(=O)[nH]1 do in these assays?
Cav32 inh: 0.38; CYP2C9 inhib: -12; CYP2C19 act: 1.1; CYP2C19 inhib: -13; CYP2C9 activ: 1.1

What do the screens show for `COc1ccc2[nH]c(C)c(CCN3C(=O)C4C5C=CC(C5)C4C3=O)c2c1` (configuration not stated)?
CYP2C9 inhib: 37; CYP2C19 act: 0.1; CYP2C19 inhib: 94*; CYP2C9 activ: 0.6

How did CCN(C(=O)COC(=O)c1ccc(OCc2c(C)noc2C)cc1)c1ccccc1 do in these assays?
Cav32 inh: -0.92; CYP2C9 inhib: 31; CYP2C19 act: 0.9; CYP2C19 inhib: 5; CYP2C9 activ: 0.7

How did COc1ccc(-n2c(Cc3cccn3C)nnc2SCC(N)=O)cc1 do in these assays?
Cav32 inh: -0.28; CYP2C9 inhib: -3; CYP2C19 act: 1; CYP2C19 inhib: -1; CYP2C9 activ: 1

How did Nc1nc(SCC(=O)N2CCCCCC2)[nH]c(=O)c1NC(=O)c1ccco1 do in these assays?
Cav32 inh: 0.078

What do the screens show for `CC12CCC(C(=O)N3CCN(Cc4ccccc4)CC3)(OC1=O)C2(C)C` (configuration not stated)?
Cav32 inh: 2; CYP2C9 inhib: 67*; CYP2C19 act: 0.3; CYP2C19 inhib: 72*; CYP2C9 activ: 0.3

How did CCOC(=O)c1cc2c(c(CSc3nc4ccccc4c(=O)n3Cc3ccco3)c1)OCOC2 do in these assays?
Cav32 inh: 0.1; CYP2C9 inhib: 67*; CYP2C19 act: 0.9; CYP2C19 inhib: 6; CYP2C9 activ: 0.3

Results for CC1(C(=O)N(CC(=O)NC2CCCC2)Cc2ccco2)CC(=O)N=C2C=CC=CN21 (configuration not stated) ?
Cav32 inh: -0.031; CYP2C9 inhib: -8; CYP2C19 act: 1.1; CYP2C19 inhib: -5; CYP2C9 activ: 1.1

What do the screens show for `O=C(Nc1ccc(Oc2ccc(Cl)cc2)cc1)c1ncn[nH]1`?
Cav32 inh: -0.18; CYP2C9 inhib: 3; CYP2C19 act: 0.5; CYP2C19 inhib: 54*; CYP2C9 activ: 1

How did COc1ccc(CCN2CCC(Nc3nc4ccccc4n3Cc3ccc(F)cc3)CC2)cc1 do in these assays?
Cav32 inh: -5*

Results for Cc1cc([N+](=O)[O-])ccc1NC(=S)NC(=O)C(c1ccccc1)c1ccccc1 ?
Cav32 inh: -1.3; CYP2C9 inhib: 66*; CYP2C19 act: 0.8; CYP2C19 inhib: 22; CYP2C9 activ: 0.3

Results for CS(=O)(=O)N(CC(=O)NCCSCc1c(F)cccc1Cl)c1ccc2c(c1)OCO2 ?
Cav32 inh: -6.5*; CYP2C9 inhib: 57*; CYP2C19 act: 0.2; CYP2C19 inhib: 79*; CYP2C9 activ: 0.4

How did CCc1ccc(-c2nc(CN3CCC(C(=O)NCCN(CC)c4ccccc4)CC3)c(C)o2)cc1 do in these assays?
Cav32 inh: -7.5*; CYP2C9 inhib: 18; CYP2C19 act: 0.9; CYP2C19 inhib: 7; CYP2C9 activ: 0.8

Results for Cc1nc2ccc(S(=O)(=O)NCC(=O)N3CCOCC3)cc2s1 ?
Cav32 inh: 0.041; CYP2C9 inhib: 3; CYP2C19 act: 0.9; CYP2C19 inhib: 9; CYP2C9 activ: 1

How did O=C(NC1CCCCC1)C(c1ccc2ncccc2c1)N(Cc1ccc(F)cc1)C(=O)c1ccc2c(c1)OCCO2 (configuration not stated) do in these assays?
CYP2C9 inhib: 22; CYP2C19 act: 0.6; CYP2C19 inhib: 42; CYP2C9 activ: 0.8

What do the screens show for `Cc1cccc(NC(=O)COc2ccccc2)c1`?
Cav32 inh: -0.84; CYP2C9 inhib: 21; CYP2C19 act: 0.2; CYP2C19 inhib: 83*; CYP2C9 activ: 0.8

How did COc1ccc(CCNC2=C(Cl)C(=O)N(CCc3ccccc3)C2=O)cc1OC do in these assays?
Cav32 inh: -0.13; CYP2C9 inhib: 58*; CYP2C19 act: 0.4; CYP2C19 inhib: 60*; CYP2C9 activ: 0.4

How did O=C(Nc1ccccc1C(=O)N1CCOCC1)c1ccncc1 do in these assays?
Cav32 inh: 0.81; CYP2C9 inhib: -9; CYP2C19 act: 1.1; CYP2C19 inhib: -10; CYP2C9 activ: 1.1

What do the screens show for `COCCN(C(=O)CNC(=O)c1cccs1)C(C(=O)NC1CCCC1)c1cccs1` (configuration not stated)?
Cav32 inh: 0.35; CYP2C9 inhib: 47; CYP2C19 act: 0.4; CYP2C19 inhib: 56*; CYP2C9 activ: 0.5

What do the screens show for `COc1ccc(Nc2nc(C)cc(C)c2C#N)cc1OC`?
Cav32 inh: -0.12; CYP2C9 inhib: 28; CYP2C19 act: 0.8; CYP2C19 inhib: 16; CYP2C9 activ: 0.7

What do the screens show for `CCCCn1c(=O)n(CC(=O)Nc2ccc(OC)c(Cl)c2)c(=O)c2c1nc(CO)n2CCC`?
Cav32 inh: -5.5*; CYP2C9 inhib: 90*; CYP2C19 act: 0.2; CYP2C19 inhib: 79*; CYP2C9 activ: 0.1

What do the screens show for `Clc1ccc2c(c1)C=Nc1c(NCc3ccccc3)ncnc1O2`?
Cav32 inh: 0.33; CYP2C9 inhib: 36; CYP2C19 act: 0.9; CYP2C19 inhib: 12; CYP2C9 activ: 0.6

How did C#CCNC(=O)C1=C[C@H](C2CCCCC2)[C@@H](CCCO)[C@H](OCC)O1 do in these assays?
Cav32 inh: 1.8

What do the screens show for `Cc1ccc(C2C(C#N)=C(N)Oc3c2c(=O)n(C)c(=O)n3C)cc1` (configuration not stated)?
Cav32 inh: 0.36; CYP2C9 inhib: 56*; CYP2C19 act: 0.8; CYP2C19 inhib: 17; CYP2C9 activ: 0.4

Results for Nc1ncc(-c2ccccc2)n1CC1CCCO1 (configuration not stated) ?
Cav32 inh: -0.1; CYP2C9 inhib: -9; CYP2C19 act: 1; CYP2C19 inhib: 1; CYP2C9 activ: 1.1

How did CCCNS(=O)(=O)c1ccc(CCC(=O)N2CCC(C)CC2)cc1 do in these assays?
Cav32 inh: -0.0068; CYP2C9 inhib: 52*; CYP2C19 act: 0.2; CYP2C19 inhib: 82*; CYP2C9 activ: 0.5
